Among the data in PubChem BioAssay (Tox21) are Potency values, retold here.

Values joined by “and” are separate entries in the source; they are usually repeats but may differ in a detail not shown here. Equal entries are not always repeated. Records with an inconclusive call do not appear. Entries that show only a call come without a potency. Where a structure was tested more than once in an assay, its records may differ in their call. Active and inactive are the calls of the source. Calls follow the shape of the dose curve; as a rule, active = well fitted cell-killing curve with a large enough effect in the repeat runs; inconclusive = weak or mixed curves, or effect the other way; inactive = flat fitted curve, though single readings scatter.
Potency is read from the fitted curve at half-maximal effect.

The nature of this test: qHTS RealTime-Glo MT Cell Viability Assay in HEK293 cells - 24 hour (AID 1224886). Also: nearly all actives have a fitted effect of over 50% in size. The note with it: RealTime-Glo luminescence; series mostly up to 76.8 µM. Put shortly: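 Assay medium contained NanoLuc luciferase plus cell-permeant prosubstrate, added with HEK293 cells at 600 cells/well. After 5 h at 37 C/5% CO2 compounds were added; plates stayed at 37 C for 40 h with serial luminescence reads.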
Turning to `CN1C(C(=O)Nc2ccccn2)=C(O)c2ccccc2S1(=O)=O`, the Potency entry is “inactive”.
With `CC(=O)c1ccccn1`, the Potency result is “inactive”.
On to `O=C(/C=C/c1ccccc1)OCc1ccccc1`, for which the Potency result was “inactive”.
Regarding `O=C=Nc1ccc(Cc2ccc(N=C=O)cc2)cc1`, the Potency entry was “inactive”.
On to `O=Cc1ccccc1O`, for which the Potency result was “inactive”.
As to `OC(CCl)CCl`, the Potency entry was “inactive”.
For `Cc1c(OCC(F)(F)F)ccnc1CS(=O)c1nc2ccccc2[nH]1` (stereo not drawn), the Potency is 19.5 µM (active) and 19 µM (active).
With `CCC(C)(O)CCCC(C)C` (stereo not drawn) the entry was “inactive”.
As for `O=C(OCc1ccccc1)c1ccccc1O`, the Potency entry is “inactive”.
In the case of `COc1ccc(C(=O)CC(=O)c2ccc(C(C)(C)C)cc2)cc1`, the Potency was 29.6 µM (active) and inactive.
Consider `COC(=O)CCC(=O)OC`, for which the Potency entry was “inactive”.
Regarding `CCCCOCCOCCO`, the Potency result is “inactive”.
For the molecule `C=CC(C)(CCC=C(C)C)OC(C)=O` (stereo not drawn), the Potency entry is “inactive”.
As to `Cc1ccc(C)c(O)c1C`, the Potency entry is “inactive”.
Consider `Nc1ccc(Cl)cc1Cl`, for which the Potency entry is “inactive”.
On to `CC(C)Oc1ccc2c(=O)c(-c3ccccc3)coc2c1`, for which the Potency is 12 µM (active).
Consider `O=C(c1ccccc1)c1ccccc1O`, for which the Potency result is “inactive”.
The result for `c1ccc2sc(SSN3CCOCC3)nc2c1` reads 38.8 µM (active) and 49 µM (active); that for `O=C(c1ccc(OCCN2CCCCC2)cc1)c1c(-c2ccc(O)cc2)sc2cc(O)ccc12`, 19.5 µM (active).
The result for `O=[N+]([O-])c1ccc2c(c1)Cc1ccccc1-2` reads “inactive”; that for `CCCc1c(OCCCCc2nn[nH]n2)ccc(C(C)=O)c1O`, “inactive”.
Consider `Brc1cc(Oc2cc(Br)c(Br)c(Br)c2Br)c(Br)c(Br)c1Br`, for which the Potency result was “inactive”.
`c1ccc2cc(Nc3ccc(Nc4ccc5ccccc5c4)cc3)ccc2c1`: the Potency entry was “inactive”.
